# FMDV inh: antivirals against foot and mouth disease virus | FMDV antiviral cell-based qHTS | Potency, µM (top dose mostly 57.9 µM), without a hit: at the highest dose activity change, negative = inhibition, usual class: inhibitors | 410,000 compounds, 1.2% hits | AID 1159524; calls by dose curve; tested in HEK293T cells; note: read-out not given here; potency is the fitted concentration of half-maximal effect; nearly all actives have a fitted effect of over 45% in size
# Vaccinia Venus: vaccinia inhibition (Venus reporter). 330,000 compounds, 0.46% hits. Potency, µM (titrated, usually from 36.5 µM), inactives show at the top dose activity change, negative = inhibition, hits mostly inhibitors. AID 720580. Vaccinia virus Venus reporter expression, fluorescence; calls by dose curve; tested in A549 cells; note: potency is the fitted concentration of half-maximal effect; nearly all actives have a fitted effect of over 30% in size
# HCMV inh: human cytomegalovirus inhibition | activity change, negative = inhibition, % at 57.5 µM | HFF cells, HCMV-luciferase reporter, 72 h; hits give low values | 410,000 compounds, 4.5% hits; in the data active = activity change below about -60%; inconclusive = no clear call, values can overlap the other calls; inactive = above about -39%
#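 Human foreskin fibroblasts infected with luciferase-reporter HCMV at MOI 1 PFU/cell, compounds at two doses. Luciferase measured 72 h post infection; normalized to buffer-only basal and Salinomycin (10uM) controls.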
# HCV inh: blocks hepatitis C virus; Potency, µM (highest dose often 41.8 µM), for the others: at the highest dose activity change, negative = inhibition, actives largely listed as inhibitors; 340,000 compounds, 3.4% hits; Huh7.5.1 HCVcc-Cre infection, luciferase reporter, 44 h; active = well fitted inhibition curve with a large enough effect; inconclusive = small, poorly fitted or top-dose-only effect, or another doubt; inactive = no such curve, though single readings can be large or run the other way; note: potency is the fitted concentration of half-maximal effect
#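 A cell-based infection assay in which seeded cells (1,000 per well) receive test compound after 4 h, are inoculated with HCVcc-Cre at approximately 0.5 moi, and are incubated 44 h before luminescence detection.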
# VACV mCherry inh: inhibitors of vaccinia virus infection (mCherry reporter signal). Vaccinia virus mCherry reporter infection, fluorescence. Potency, µM (top dose mostly 36.5 µM), inactives show at the top dose activity change, negative = inhibition, usual class: inhibitors. 310,000 compounds, 0.63% hits. AID 720579; calls by dose curve; tested in A549 cells; note: potency is the fitted concentration of half-maximal effect; nearly all actives have a fitted effect of over 35% in size
# Starred values were filed as active, the others as inactive; i = inactive; ? = inconclusive; nt = no result given; + = active, no number; [ ] = another dose, or the depositor's remark. Only some compounds are listed: those with a hit (about 7.3% of all), similar ones and a draw of the others. % is set by controls: 0 for no effect and ±100 for the full control effect.
SMILES,FMDV inh,Vaccinia Venus,HCMV inh,HCV inh,VACV mCherry inh
O=C(CSc1n[nH]c(=O)[nH]c1=O)c1cccc([N+](=O)[O-])c1,-9.3%,nt,?,6.8%,nt
CCn1cc(C(=O)NCCc2ccc(OC)c(OC)c2)c(=O)c2cc(S(=O)(=O)N(C)C3CCCCC3)ccc21,-11.2%,?,-72.5*,nt,?
O=C(c1ccccc1)N1CCN(c2ccc(NCc3ccc4c(c3)OCO4)cc2)CC1,?,7.4%,-35.0,11.2µM*,?
CC1=Nc2ccccc2/C1=C/c1ccc(N(C)C)cc1,nt,-13.3%,nt,nt,-23.4%
O=C(Nc1cccnc1)c1cc2nc(C3CC3)cc(C(F)(F)F)n2n1,-7.6%,?,19.6,?,nt
CC(=O)Nc1cccc(NC(=O)CSc2cn(CC(=O)N3CCCCCC3)c3ccccc23)c1,-22.3%,-16.6%,-23.5,nt,i
Cc1nn2c(=O)cc(COC(=O)c3ccccc3NC(=O)c3cccs3)nc2s1,?,?,35.6,nt,?
CN(C)c1ccc(/C=C/c2ccc3c4ccccc4ccc3[n+]2-c2ccccc2)cc1,12.6µM*,i,-99.0*,1µM*,i
CCOc1ccccc1Oc1cn[nH]c1-c1ccc(O)cc1O,?,-19.0%,-78.3*,?,?
CCn1nc(C)cc1C(=O)NCC1Cc2cccc(-c3cccnc3)c2O1 (configuration not stated),-25.2%,-14.2%,nt,nt,-16.6%
Cc1ccc(-n2c(-c3cccs3)nc3nc4ccccc4nc32)cc1,nt,nt,-63.0*,7.0%,nt
Cc1cc(C)n(CCCN2CCC(C(=O)Nc3cccc(-c4cccc(F)c4)c3)CC2)n1,?,?,-99.8*,?,?
Cc1ccc(CNc2ncnc3c2c(-c2ccccc2)cn3-c2ccccc2)cc1,?,-2.7%,2.8,nt,-17.5%
Cc1ccc(C2CC(=O)C=C(NCC(C)C)C2)cc1 (configuration not stated),-15.8%,-5.1%,-81.3*,-7.2%,-3.4%
Cc1ccc(NC(=O)CSc2nc3ccccc3n2CC(=O)N2CCC(C)CC2)cc1C,-12.2%,-18.9%,-35.7,nt,-13.8%
CCCCc1ccccc1NC(=S)NC1CCCC1,6.8%,3.6%,-66.1*,-26.3%,i
Cc1ccc(NC(=S)/N=C(\N)Nc2nc(C)c3cc(C)ccc3n2)c(C)c1,-18.7%,?,-86.3*,2.82µM*,i
NC(=S)N/N=C/c1ccc(C(F)(F)F)cc1,-4.3%,?,-88.3*,-7.3%,1.78µM*
c1ccc(C(Cc2nc(-c3ccncc3)no2)c2ccccc2)cc1,?,nt,-68.8*,7.94µM*,nt
O=C(/C=C/c1ccncc1)c1ccc2c(c1)OCCO2,28.2µM*,-21.6%,25.5,-4.3%,-8.1%
CCCS(=O)(=O)NC(=O)C1(C)CCN(C(=O)c2cc(C)n(C(C)(C)C)n2)C1 (configuration not stated),-12.0%,-7.9%,35.8,nt,4.8%
CCC(C)c1ccc(C(C)NC(=S)NC2CCCCC2)cc1 (configuration not stated),?,?,-73.1*,?,-19.0%
CCC(NC(=S)NC1CCCCC1)c1ccccc1 (configuration not stated),nt,nt,-89.2*,nt,nt
COc1cc2c(cc1OC)C(=O)C(c1ccc3c(c1)OCO3)CC2 (configuration not stated),-9.5%,-9.3%,0.4,nt,-25.3%
COc1ccc(NC(=O)c2ccccc2OCC(=O)Nc2ccc(Br)cc2)cc1,nt,-22.2%,nt,nt,-18.1%
SMILES,FMDV inh,Vaccinia Venus,HCMV inh,HCV inh,VACV mCherry inh
CCC(=O)/C=C1/Sc2ccccc2N1CC,-24.2%,?,?,-13.7%,nt
O=C(CNC(=S)N(Cc1ccccc1F)C1CCCCC1)NCC1CCCO1 (configuration not stated),0.3%,?,-61.1*,-12.7%,-28.2%
Oc1c(C(c2ccccc2)N2CCOCC2)sc2nc(-c3ccco3)nn12 (configuration not stated),-4.2%,-11.5%,?,nt,-16.0%
COc1cccc(C(=O)Nc2cccc(C(=O)N3CCOCC3)c2)c1,19.3%,nt,-66.4*,5.3%,nt
CCCCN(CC)CCCNC(=O)c1cc2c(=O)n(CC)c3ccccc3c2s1,-7.4%,?,169.3,25.1µM*,-10.1%
Cc1cc(C=C2C(=O)c3ccccc3C2=O)c(C)n1-c1ccc(C(=O)O)cc1,10.2%,3.4%,-0.3,7.5%,-10.3%
Cc1cc(-n2c(C)cc(C(=O)CSc3nc(N)cc(=O)[nH]3)c2C)no1,?,-0.5%[7.34 µM],?,?,-2.4%[7.34 µM]
O=C(NCc1ccco1)c1ccc(COc2ccccc2Cl)cc1,-12.8%,?,-27.5,11.2µM*,nt
CC(=O)Nc1ccc(NC(=O)c2cc(-n3cnnc3)ccc2Cl)cc1,-17.6%,nt,20.8,-14.9%,nt
CCCNC(=O)COCc1cc(-c2ccc(F)cc2)on1,20.9%,-18.6%,5.6,nt,-10.3%
O=C1C=C(NC2=CC3OC(c4ccccc4)OCC3OC2=O)CCC1 (configuration not stated),17.8µM*,?,26.2,?,?
CC(C)CN(C)c1ccc(/C=C2\C=Cc3ccccc32)cc1,nt,-28.3%,nt,nt,-28.7%
CN1CCCCC1C(=O)N1CCC(Oc2cccc(CN3CCN(c4ccccn4)CC3)c2)CC1 (configuration not stated),-7.0%,-3.1%,nt,nt,-10.3%
CCC(=O)N1CCc2cc(Br)cc(S(=O)(=O)NCCc3ccc(C)cc3)c21,50.6%,-10.5%,?,nt,-9.7%
CC(=O)c1sc(N/N=C/c2cccc(O)c2)nc1C,26.4%,-20.2%,172.7,-23.8%,-16.3%
Cc1ccc2c3c(cccc13)-c1ccccc1C2=O,71.3%,-8.8%,16.1,5.62µM*,-23.5%
Cc1csc2ncnc(N3CCN(S(=O)(=O)c4cccc(C(F)(F)F)c4)CC3)c12,?,-13.2%,-92.3*,nt,-3.1%
Cc1cccc(NC(=O)C(c2ccccc2)N2Cc3ccccc3C2=O)c1C (configuration not stated),15.7%,-6.6%,-73.8*,nt,i
CCOC1OC(=O)C(Cl)=C1Nc1ccccc1C (configuration not stated),-9.2%,-1.4%,-31.8,-7.1%,-20.6%
CCOc1ccc(C(C)NC(=S)NC2CCCCC2)cc1 (configuration not stated),-9.2%,nt,?,?,nt
Nc1nc(NCc2ccc(Cl)cc2)c2[nH]cnc2n1,nt,-11.7%,nt,nt,-13.3%
O=C(NCCNC(=O)c1cc(OCC(F)(F)F)ccc1OCC(F)(F)F)Nc1cccc(C(F)(F)F)c1,-2.4%,nt,37.3,?,nt
COc1ccc2c(c1)[nH]c1c(=O)n(CCC3=CCCCC3)cnc12,-0.9%,-14.9%,4.7,5.0%,nt
